Chronic BCR inh – inhibitors of chronic active B-cell receptor signaling | ABC-DLBCL IkBa-CBG/CBR reporter, luminescence ratio, 4 h | Potency, µM (top dose mostly 46.1 µM), for inactives: at the top dose activity change, negative = inhibition, most hits filed as inhibitors | hit rate 0.05% among 340,000; active = well fitted inhibition curve with a large enough effect in the signal ratio, with a control signal flat, not every such curve was filed as active; inconclusive = small, poorly fitted or top-dose-only effect, or effect the other way, or a change in a side signal; the % refers to the signal ratio;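 note: potency is the fitted concentration of half-maximal effect; plate controls were basal doxycycline-induced cells for no effect and cells given 10 µM MG132 for full effect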
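TMD8 ABC-DLBCL cells carrying doxycycline-inducible green luciferase fused to IkappaBalpha plus unfused red luciferase were exposed to compounds (up to 46 uM) for 4 hrs at 37C. Activity came from the overlap-corrected green/red luminescence ratio.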
IL1B secr inh – inflammasome signaling inhibition, IL-1 beta readout | THP-1 LPS/ATP IL-1B secretion, AlphaLISA, 16 h; hits give low values | activity change, % at 57.5 µM | hit rate 4.7% among 360,000 | AID 743279; in the data active = activity change below about -50%; inconclusive = mostly about -30% to -49%; note: % is set by controls: 0 for no effect and ±100 for the full control effect
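THP-1 cells pretreated 1 hr with compounds (up to 57.5 uM final), then stimulated with LPS (250 ng/mL final) plus ATP (1.25 mM final); secreted IL-1B measured by AlphaLISA after 16 hr, decreased signal indicating inhibition.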
TDP1 cell noCPT – qHTS for Inhibitors of human tyrosyl-DNA phosphodiesterase 1 (TDP1): qHTS in cells in absence of CPT; DT40 Tdp1-/- hTDP1 cells, no CPT, ATP luminescence, 48 h; Potency, µM (top dose mostly 46.2 µM), for the others: top-dose activity change, negative = growth inhibition, most hits filed as inhibitors; hit rate 15% among 420,000; AID 686978, 2013; note: potency is the fitted concentration of half-maximal effect; % is set by controls: 0 for no effect and ±100 for the full control effect; nearly all actives have a fitted effect of over 55% in size
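Growth kinetics read by CellTiter-Glo luminescence after ≥48 hr at 37 °C. Cells: DT40 Tdp1-/- stably carrying human TDP1, 400 per well, compound exposure in the absence of CPT (DMSO vehicle).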
SW480 rerep – inducers of DNA re-replication in SW480 colon cancer cells | SW480 DNA re-replication, Hoechst DNA content imaging, 48 h | hit rate 1.8% among 340,000 | Potency, µM (series often up to 46.1 µM), for the others: at the top dose re-replication activation, actives largely listed as activators; note: potency is the fitted concentration of half-maximal effect; % of control where 0% means no effect; nearly all actives have a fitted effect of over 55% in size
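SW480 cells exposed to compounds for 48 hr at 37 C, 5% CO2, then Hoechst-stained 40 min. Nuclear DNA content imaged by fluorescence scanning (405 nm excitation, 500-530 nm emission); re-replication scored as increased high-intensity nuclei.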
TDP1 cell CPT – growth inhibition of DT40 Tdp1-/-;hTDP1 cells with camptothecin (screen for TDP1 inhibitors). chicken DT40 Tdp1-/-;hTDP1 cells + 20 nM CPT, ATP luminescence, 48 h. Potency, µM (series often up to 46.2 µM), for inactives: top-dose activity change, negative = growth inhibition, most hits filed as inhibitors. hit rate 12% among 420,000; note: potency is the fitted concentration of half-maximal effect; % is set by controls: 0 for no effect and ±100 for the full control effect; nearly all actives have a fitted effect of over 55% in size
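Chicken DT40 Tdp1-/- cells complemented with human TDP1, 400 cells/well, exposed to compounds plus 20 nM camptothecin for at least 48 h at 37 C; viability read as ATP content by CellTiter-Glo luminescence.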
MCF10A rereplic – inducers of DNA re-replication in MCF 10A breast cells | hit rate 2.9% among 350,000 | MCF 10A DNA re-replication, Hoechst nuclear intensity, 48 h | AID 624296 | Potency, µM (doses to about 46.1 µM), for inactives: top-dose activity, positive = re-replication, usual class: activators; note: potency is the fitted concentration of half-maximal effect; % of control where 0% means no effect; nearly all actives have a fitted effect of over 50% in size
An asterisk follows results filed as active; ? = inconclusive; . = no result given; [ ] = another dose, or the depositor's remark. The list is not random: actives were taken first. Their share in the collection is about 19%. Unless noted, calls come from the whole dose curve; as a rule, active = well fitted curve in the direction sought with a large enough effect; inconclusive = small, poorly fitted or top-dose-only effect, or another doubt; inactive = no such curve, though single readings can be large; an effect the other way counts as inactive or inconclusive.

SMILES | Chronic BCR inh | IL1B secr inh | TDP1 cell noCPT | SW480 rerep | TDP1 cell CPT | MCF10A rereplic
CCc1ccccc1NC(=O)Cn1nc(N2CCN(c3ccccc3OC)CC2)ccc1=O | . | . | 13µM* | . | ? | .
C/C(=N\N=C(/N)c1nonc1N)c1ccc2c(c1)OCO2 | ? | -19 | -4% | -7% | -16% | 0%
COc1cc2[nH]c(=S)n(Cc3ccco3)c(=O)c2cc1OC | ? | -2 | -21% | 1% | -9% | -3%
CCCN1C(=O)C(Cc2nc3ccccc3c(=O)n2CC)c2ccccc21 (stereo not given) | . | . | 5.2µM* | . | ? | .
COc1cc2c(cc1OC)C(CC(=O)O)N(C(=O)Nc1cc(OC)c(OC)c(OC)c1)CC2 (stereo not given) | . | . | ? | . | 3.7µM* | .
O=C(Nc1cccc([N+](=O)[O-])c1)c1ccncc1 | ? | 22 | -20% | -3% | 0% | -1%
Cc1nn(-c2ccccc2)c(OC(=O)c2ccccc2Cl)c1S(=O)(=O)c1ccccc1 | . | . | -24% | . | -8% | .
Cc1ccc(S(=O)(=O)c2nc(-c3ccccc3F)oc2N2CCCCC2)cc1 | . | . | 15µM* | . | ? | .
Cc1cc(=O)oc2cc(OCC(=O)OCC(=O)N3CCC(C)CC3)ccc12 | 13% | -60* | -13% | ? | -4% | -42%
O=C(c1ccc(=O)n(Cc2ccccc2)n1)N1CCN(C/C=C/c2ccccc2)CC1 | -11% | 19 | ? | 2% | 18µM* | 7%
CC(=O)Nc1cccc(OCCOc2cccc([N+](=O)[O-])c2)c1 | . | 3 | -32% | -2% | -20% | 4%
CC1=C(/C=C/C(=O)O)C(C)(C)CCC1 | 5% | 20 | 1% | 0% | -6% | 0%
Cc1ccc2cccc(OCc3cccc([N+](=O)[O-])c3)c2n1 | 2% | -51* | -9% | -5% | 10% | 5%
N#Cc1ccc(NC(=O)c2ccc3c(c2)nnn3C2CCCC2)cc1 | . | . | -10% | . | -16% | .
Cc1ccc(-n2nc3c(c2NC(=O)C(C)(C)C)CS(=O)(=O)C3)cc1 | 0% | 3 | -24% | -21% | -5% | -3%
COc1ccc(C(=O)CSc2nnc(-c3cc4ccccc4cc3O)n2Cc2ccco2)cc1 | -12% | -67* | ? | 13% | 21µM* | 16%
Cc1ccc(Nc2nc(-c3ccc(F)cc3)cs2)nc1 | ? | 19 | ? | -4% | ? | 15%
O=C(c1ccc2c(=O)n(CCc3ccccc3)c(=O)[nH]c2c1)N1CCN(c2ccc(F)cc2)CC1 | 9% | -8 | 13µM* | -18% | 12µM* | -1%
CCCOc1ccc(C(=O)Nc2ccc3c(c2)OCCO3)cc1 | -2% | -18 | -18% | 3% | -18% | ?
Oc1ccccc1N=Nc1nc(-c2ccccc2)c(-c2ccccc2)[nH]1 | ? | -9 | 2.9µM* | ? | 2.6µM* | ?
Cn1ncc(Oc2ccc([N+](=O)[O-])cc2)c(Cl)c1=O | -9% | . | 1% | ? | 2% | ?
COc1ccc(Cn2ccc3nc(C)c(C(=O)N4CCN(c5ccccc5F)CC4)cc3c2=O)cc1 | . | . | 18µM* | . | 23µM* | .
O=C(CC1Sc2ccccc2NC1=O)NNc1ccc(F)cc1 (stereo not given) | . | -5 | -8% | 8% | -16% | ?
CC(=O)c1cc2c(cc1F)C(C)(C)CCC2(C)C | . | 21 | -11% | 11% | ? | -1%
COc1cccc(-c2cn(C[C@H]3CC[C@@H]([C@@H]4CC[C@H](Cn5cc(-c6cccc(OC)c6)nn5)O4)O3)nn2)c1 | 4% | 9 | 16µM* | -14% | ? | 1%
SMILES | Chronic BCR inh | IL1B secr inh | TDP1 cell noCPT | SW480 rerep | TDP1 cell CPT | MCF10A rereplic
Clc1ccccc1Nc1nc2ccccc2o1 | ? | 32 | -2% | 4% | ? | -3%
COc1ccccc1C(=O)Nc1nc(-c2ccccc2)ns1 | . | . | 23µM* | . | -29% | .
Clc1ccc(CN2CCN(c3ncccn3)CC2)cc1Cl | 7% | -9 | ? | 26% | -25% | 16%
CCCc1nnc2n1N=C(c1ccc(OC)c(OC)c1)CS2 | 13µM* | -10 | -24% | ? | -21% | 12%
O=C(NCC(c1ccco1)N1CCc2ccccc2C1)C(=O)Nc1ccc(F)cc1F (stereo not given) | ? | -2 | 21µM* | 0% | 18µM* | 17%
CC1(C)CC(=O)C2=C(C1)NC1=C(C(=O)c3ccccc31)C2c1ccc(Cl)cc1 (stereo not given) | ? | -54* | ? | 3% | ? | ?
COc1ncccc1-c1cc2nc(NCCCN(C)C)n(C)c(=O)c2s1 | . | -4 | 8.2µM* | . | 8.2µM* | .
Cc1ccc(N(Cc2ccccc2)C(=O)c2cccc(S(=O)(=O)N3CCOCC3)c2)cc1 | 3% | 2 | 21µM* | 13% | ? | 18%
O=C(/C=C/c1cccc(F)c1)Nc1ccc(S(=O)(=O)N2CCOCC2)cc1 | 3% | -22 | ? | ? | ? | 6%
O=C(NCC1CCCO1)c1ccc2c(c1)N(Cc1ccccc1)C(=O)CS2 (stereo not given) | 10% | 0 | -10% | 3% | -14% | 0%
COC(=O)[C@@]12OC[C@]34[C@H]([C@@H](O)[C@@H]1O)[C@@]1(C)C(=O)C(O[C@@H]5OC(CO)[C@@H](O)[C@@H](O)[C@@H]5O)=C[C@@H](C)[C@@H]1C[C@H]3OC(=O)[C@H](OC(=O)/C=C(\C)C(C)(C)OC(C)=O)[C@@H]24 (stereo not given in full) | ? | -56* | 3.3µM* | -6% | 5.2µM* | 23%
Cn1c(SCC(=O)NC2CC2)nnc1-c1ccco1 | -2% | 16 | 0% | -17% | -5% | 9%
COc1ccc(C(=O)NC(=S)Nc2ccc(CN3CCOCC3)cc2)cc1Cl | ? | -11 | 16µM* | -4% | 18µM* | 0%
COc1cc(CNC(C)C23CC4CC(CC(C4)C2)C3)cc(OC)c1OC (stereo not given) | -10% | -20 | ? | 15% | ? | 6%
CCOC(=O)c1ccc(NC(=O)CC2C(=O)N(c3ccccc3)C(=O)N2Cc2ccc(C)cc2)cc1 (stereo not given) | . | . | 23µM* | . | ? | .
O=C1NC[C@H](CCCCN2C[C@H](Cc3ccc(O)cc3)N(CCc3ccccc3)C(=O)C2=O)N(CC2CCCCC2)C1=O | . | -2 | -4% | . | 30% | .
COCc1ccc(CN2CCOc3ccc(C4=Cc5ccccc5C4)cc3C2)o1 | . | . | -23% | . | 1%[9.04 µM] | .
Nc1nc2ccc(NC(=O)c3ccco3)cc2s1 | ? | 6 | -17% | -12% | 8% | -1%
